Compound activity deposited in PubChem BioAssay by National Center for Advancing Translational Sciences (NCATS).
Sfp PPTase inh – blocks B. subtilis Sfp PPTase activity; Biochemical Sfp PPTase activity, qHTS; AID 1490; actives 3.5% (n = 310,000); Potency, µM, for inactives: largest response in the series, negative = inhibition, usual class: inhibitors; Q9F4F7;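 also: the enzyme is Sfp with the accession as filed and its product quenches rhodamine fluorescence; potency is read from the fitted curve at half-maximal effect; 0% = enzyme reaction without inhibitor and -100% = no enzyme wells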
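Sfp 15 nM + cpd, 15 min RT; start w/ rhodamine-CoA 5 uM, BHQ-2-YbbR 12.5 uM (final); 50 mM Hepes pH 7.6, 10 mM MgCl2, 0.01% NP-40, 0.01% BSA; read 525/598 nm at 0 and 30 min.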
PLK1 PBD inh – PLK1 (human) polo-box domain binding inhibition; Potency, µM, for inactives: max response, negative = inhibition, most hits filed as inhibitors; P53350; actives 2.8% (n = 360,000); Plk1 PBD binding of FITC phosphopeptide, fluorescence polarization; also: potency is read from the fitted curve at half-maximal effect; series mostly up to about 57 µM; nearly all actives have a fitted effect of over 65% in size
VDR inh – inhibitors of human vitamin D receptor; P11473; VDR-SRC2-3 peptide fluorescence polarization, 2 h; Potency, µM, inactives show max response, negative = inhibition, actives largely listed as inhibitors; actives 0.93% (n = 400,000); AID 504847; also: potency is read from the fitted curve at half-maximal effect
Target sequence (P11473 whole entry, looked up): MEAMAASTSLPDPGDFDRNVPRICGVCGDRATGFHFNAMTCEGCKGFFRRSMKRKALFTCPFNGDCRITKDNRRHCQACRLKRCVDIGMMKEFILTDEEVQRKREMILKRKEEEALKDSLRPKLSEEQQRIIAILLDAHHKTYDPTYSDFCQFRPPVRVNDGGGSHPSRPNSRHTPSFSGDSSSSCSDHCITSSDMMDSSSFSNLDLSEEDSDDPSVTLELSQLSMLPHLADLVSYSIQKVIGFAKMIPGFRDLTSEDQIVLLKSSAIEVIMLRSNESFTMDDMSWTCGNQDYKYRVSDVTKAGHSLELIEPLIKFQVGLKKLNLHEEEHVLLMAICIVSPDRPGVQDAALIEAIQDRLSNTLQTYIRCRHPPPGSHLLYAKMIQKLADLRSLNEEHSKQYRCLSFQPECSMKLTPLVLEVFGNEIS
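Signal is fluorescence polarization, reporting how far test compounds block the interaction of VDR with the SRC2-3 coregulator peptide after a 2 h room-temperature incubation.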
G9a block – inhibitors of human histone lysine methyltransferase G9a. Q96KQ7. G9a H3K9 monomethylation, AlphaScreen, 2 h. Potency, µM (series often up to 102 µM), inactives show top-dose activity, negative = inhibition, most hits filed as inhibitors. actives 8.8% (n = 350,000); also: potency is read from the fitted curve at half-maximal effect; nearly all actives have a fitted effect of over 75% in size
Target sequence (Q96KQ7 913-1193 limits assumed): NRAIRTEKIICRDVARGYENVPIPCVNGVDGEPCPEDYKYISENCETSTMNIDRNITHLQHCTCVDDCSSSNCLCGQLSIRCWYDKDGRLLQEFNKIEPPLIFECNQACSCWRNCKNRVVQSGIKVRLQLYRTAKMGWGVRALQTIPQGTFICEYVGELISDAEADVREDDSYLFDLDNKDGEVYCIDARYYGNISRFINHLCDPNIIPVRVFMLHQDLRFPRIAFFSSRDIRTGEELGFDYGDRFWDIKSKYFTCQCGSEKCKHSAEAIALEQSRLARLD
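Methyltransferase reactions run at room temperature for 2 h (20 nM enzyme, 500 nM biotin-H3K9 peptide, 20 uM SAM) after a 15 min compound preincubation; product detected by AlphaScreen beads and anti-H3K9me1 antibody.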
CCT chaperon mod – modulators of cytosolic chaperonin (CCT/TRiC) activity; actives 0.3% (n = 360,000); activity change, % (test concentration not listed), hits read low; AID 651819; purified chaperonin ATPase assay, HTRF ADP detection, 30 min; in the data active = activity change below about -30%
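ATPase activity: ADP formed was measured by HTRF Transcreener (665/615 nm ratio) after 30 min at 37 deg C with 10 uM ATP. Compounds screened at one 76 uM concentration against 40 or 20 nM TRiC in Tris pH 7.4/KCl/MgCl2/DTT buffer.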
MmCpn inh – inhibitors of Methanococcus maripaludis chaperonin TRiC (MmCpn). Potency, µM (highest dose often 76.9 µM), for the others: top-dose activity, negative = inhibition, actives largely listed as inhibitors. actives 0.031% (n = 330,000). purified Mm-Cpn ATPase, ADP Transcreener TR-FRET; also: potency is read from the fitted curve at half-maximal effect; nearly all actives have a fitted effect of over 80% in size
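Measured: ADP formation by purified Mm-CPN. Conditions: 25 nM protein, 10 uM ATP, Tris pH 7.4 with Mg2+, K+ and DTT, 37°C for 30 min. Detection: Transcreener HTRF after 30 min at room temperature.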
* marks the source's active call; other numbers are inactive results; ? = inconclusive; . = not tested or not shown; ! = repeats disagree; [ ] = another dose, or the depositor's remark. Compounds with a hit are over-represented: about 10% of the library has one in this group of screens. Unless noted, calls follow the shape of the dose curve; as a rule, active = well fitted curve in the direction sought with a large enough effect; inconclusive = small, poorly fitted or top-dose-only effect, or another doubt; inactive = no such curve, though single readings can be large; an effect the other way counts as inactive or inconclusive. Unless noted, % is scaled to controls: 0 for no effect and ±100 for the full control effect.

SMILES	Sfp PPTase inh	PLK1 PBD inh	VDR inh	G9a block	CCT chaperon mod	MmCpn inh
CC1=NN(c2ccc(C)c(C)c2)C(=O)/C1=C/c1ccc2c(c1)n(C)c(=O)n2C	7%	?	?	7.1µM*	1	-3%
O=C(NCc1ccccc1Cl)c1cnc2sc(N3CCCCC3)nn2c1=O	.	.	6%	-2%[59 µM]	.	.
Cc1ccc(CNC(=O)C2CCN(S(=O)(=O)c3c(C)noc3/C=C/c3ccccc3F)CC2)o1	.	.	6%	7%[59 µM]	.	.
CNC(=O)/C(C#N)=c1\s/c(=C/C(=O)OC)c(=O)n1-c1ccccc1	8%	-13%	1%	13%[0.501 µM]	-3	-1%
Cc1cccc(C(=O)NC2CCCCCCC2)c1	9%	-1%	4%	7%	2	-1%
CC(=O)N1CC(C)Oc2ccc(S(=O)(=O)NC(CC(=O)O)c3cc(C)ccc3C)cc21 (stereo unspecified)	26%	-7%	-11%	-4%[59 µM]	0	-1%
CN1c2ccsc2/C(=N/Nc2ccc(F)cc2)CS1(=O)=O	-13%	27µM*	-8%	14µM*	-2	-3%
Cc1cccc(-c2cc(C(=O)Nc3sc(C)c(C)c3C(N)=O)c3ccccc3n2)c1	-18%	-1%	-1%	-2%[12.7 µM]	0	-3%
CCOc1cccc(-c2c(C(=O)N/N=C(\C)c3ccncc3)nnn2-c2nonc2N)c1	15%	-8%	-1%	.	1	2%
Cc1ccc(C(=O)n2nc(-c3ccccc3)nc2NCc2ccco2)cc1	2%	1%	2%	40%	-60*	-3%
O=C(NCc1ccco1)c1cc([N+](=O)[O-])ccc1N1CCOCC1	5%	0%	-1%	10µM*	-2	0%
O=C(O)c1cccnc1SCc1cn2cc(Br)ccc2n1	-6%	12µM*	?	50µM*	1	-2%
Cc1ccnn1CC(=O)N/N=C/c1cccs1	24%	-3%	-6%	28%[59 µM]	0	1%
CCCC(=O)N(C)c1nnc(-c2ccc(OC)cc2)s1	-12%	?	-11%	45µM*	-1	-8%
CC(C)C[C@H](N)c1nnc(SCc2ccc(Cl)cc2Cl)o1	.	.	1%	20%[59 µM]	.	.
CC(C)N1C(=O)C(O)(c2c[nH]c3ccccc23)c2ccccc21 (stereo unspecified)	.	.	0%	-40%[59 µM]	.	.
CCn1cc(C(=O)O)c(=O)c2cc(F)c(N3CCN(C(=S)NC(=O)c4ccc(F)c(F)c4)CC3)cc21	-2%	?	11%	50µM*	-3	5%
Cc1cccc(C)c1NC(=O)Cn1nnc(-c2ccc(N3CCOCC3)cc2)n1	-9%	0%	22%	9%[12.7 µM]	-1	-1%
Cc1ccc(-c2nnc(SCC(=O)NCc3ccccc3)o2)cc1	.	.	1%	45%[59 µM]	.	.
C=CC[C@@H]1C=C[C@@H](O/N=C\[C@@H](OC)[C@H](C)/C=C\CC(=O)OC)[C@@H](CO)O1	7%	.	.	.	.	.
COc1ccc(O)c(-c2c(-c3ccc(Cl)cc3)n[nH]c2C)c1	-21%	-5%	-1%	25µM*	2	-1%
CCC(C(=O)NC1CCCC1)N(C(=O)Cn1nnc(-c2ccc(C)o2)n1)C(C)(C)C (stereo unspecified)	?	-12%	2%	32µM*	2	-1%
COc1cccc(-c2cncnc2Nc2ccccc2)c1	14%	.	40µM*	11%[0.501 µM]	.	.
COc1ccc(OC)c(CNc2ccc3c(c2)nc(C)n3C)c1	-3%	-4%	-11%	35µM*	-1	-2%
COc1ccc(OC)c2sc(N(Cc3cccnc3)C(C)=O)nc12	.	.	16%	3%[59 µM]	.	.
SMILES	Sfp PPTase inh	PLK1 PBD inh	VDR inh	G9a block	CCT chaperon mod	MmCpn inh
COc1ccc(C(=O)NCC(c2ccc3c(c2)OCO3)N2CCN(c3ccccc3F)CC2)cc1 (stereo unspecified)	.	.	-6%	-27%[59 µM]	.	.
CC1=NN(c2ccccc2)C(=O)/C1=C\N(O)c1ccccc1	-5%	?	-28%	.	1	-2%
O=[N+]([O-])c1ccccc1S(=O)(=O)Oc1ccc(C(=S)N2CCOCC2)cc1	-7%	5.3µM*	-1%	28µM*	-1	0%
Cn1c(=O)c2c(ncn2CC(=O)N2CCN(c3ccc(F)cc3)CC2)n(C)c1=O	13%	27µM*	-15%	10%[12.7 µM]	-2	0%
O=C(Nc1cccc(C(F)(F)F)c1)c1cc(S(=O)(=O)N2CCCC2)c[nH]1	.	.	3%	-23%[59 µM]	.	.
CCC(Oc1ccccc1)C(=O)Nc1ccc(S(=O)(=O)Nc2cnc3ccccc3n2)cc1 (stereo unspecified)	23%	-11%	-5%	-7%[59 µM]	-2	0%
CC(=O)c1ccc(NC(=O)CCc2c(C)nn(-c3ccc4nnc(C)n4n3)c2C)cc1	.	.	7%	17%[59 µM]	.	.
CC1(C)Cc2c(C#N)c(N)n(-c3ccccc3)c(=S)c2CO1	12%	11µM*	27%	.	0	0%
CCOC(=O)c1c(NC(=O)C(C)NCc2ccco2)sc2c1CCC(C)C2 (stereo unspecified)	?	3%	-7%	11µM*	0	1%
Cn1ncc(S(=O)(=O)Cc2ccccc2)c(Br)c1=O	.	.	?	1.5µM*	.	.
COc1ccc(CNc2ccc(C)c(C)c2)c(OC)c1OC	16%	-10%	-4%	35µM*	1	-1%
O=c1[nH]c2ccccc2c(O)c1O	0.32µM*	11µM*	7.1µM*	0.71µM*	-3	-1%
FC(F)(F)c1cccc(NC(=S)NCc2ccc(Cl)cc2)c1	19%	-20%	-20%	50%[59 µM]	0	-3%
CCCCN(C)C(=O)Cn1cnc2sc(C)c(S(=O)(=O)N3CCC(C)CC3)c2c1=O	.	.	-14%	1%[59 µM]	.	.
Clc1ccc(OCc2nn3c(-c4ccco4)nnc3s2)c(Cl)c1	18µM*	-24%	-4%	-39%[2.33 µM]	-3	2%
Clc1ccc(-c2nnc3sc(-c4ccccn4)nn23)cc1	11%	.	.	-7%[2.33 µM]	.	0%
COc1ccc(N2CCC(CNC(=O)Nc3ccc(OC)cc3OC)C2)cc1 (stereo unspecified)	-21%	-20%	11%	?	-4	-4%
CCN1C/C(=C\c2cccc([N+](=O)[O-])c2)C(=O)/C(=C/c2cccc([N+](=O)[O-])c2)C1	-1%	?	?	25µM*	1	0%
CCc1ccc2oc(C(=O)Nc3sc4c(c3C(=O)NC)CCCC4)cc(=O)c2c1	.	.	-2%	3%[59 µM]	.	.
Cc1ccc(Cl)cc1N1CCN(C(=O)c2cc(S(=O)(=O)N3CCCCC3)cn2C)CC1	.	.	3%	-38%[59 µM]	.	.
Cc1ccc(N=CC=C2OC(C)(C)C(C)(C)O2)cc1	0%	-8%	6%	?	3	0%
CS(=O)(=O)Nc1ccc(C2=NN(C(=O)c3ccco3)C(c3ccccc3F)C2)cc1 (stereo unspecified)	-13%	-10%	-15%	50µM*	-2	?
O=C(Nc1ccc(OC(F)(F)F)cc1)c1ccc2nc[nH]c2c1	4%	-10%	-5%	50µM*	0	-2%
CCC(C)c1ccc(S(=O)(=O)N2CCN(CC(O)COCC3CCCO3)CC2)cc1 (stereo unspecified)	.	-5%	-15%	10µM*	-1	-1%
Cc1ccc(C2c3c(oc4ccccc4c3=O)C(=O)N2c2ccc(C)cn2)cc1 (stereo unspecified)	.	.	-11%	?	.	.
